Where two headings read alike, the source gives them in different places.
Legend:
ABL2 = tested on: ABL2; design: species or system human, MV4-11 + K-562 + COLO205 + SK-N-BE2 + OVCAR-8; conditions: read-out: apparent Kd, n = 1
CLK1 = tested on: CLK1; design: species or system human, MV4-11 + K-562 + COLO205 + SK-N-BE2 + OVCAR-8; conditions: read-out: apparent Kd; compound concentrations:100 nM and 1000 nM (sheet 'Samples'); n = 1
RIPK2 = tested on: RIPK2; design: species or system human, MV4-11 + K-562 + COLO205 + SK-N-BE2 + OVCAR-8; conditions: read-out: apparent Kd, n = 1
Q6ZSR9 = Q6ZSR9 (human, UniProt Q6ZSR9); design: species or system MV4-11 + K-562 + COLO205 + SK-N-BE2 + OVCAR-8; conditions: read-out: apparent Kd; compound concentrations:100 nM and 1000 nM (sheet 'Samples'); n = 1
Q6ZSR9, sequence (Q6ZSR9 whole entry, looked up): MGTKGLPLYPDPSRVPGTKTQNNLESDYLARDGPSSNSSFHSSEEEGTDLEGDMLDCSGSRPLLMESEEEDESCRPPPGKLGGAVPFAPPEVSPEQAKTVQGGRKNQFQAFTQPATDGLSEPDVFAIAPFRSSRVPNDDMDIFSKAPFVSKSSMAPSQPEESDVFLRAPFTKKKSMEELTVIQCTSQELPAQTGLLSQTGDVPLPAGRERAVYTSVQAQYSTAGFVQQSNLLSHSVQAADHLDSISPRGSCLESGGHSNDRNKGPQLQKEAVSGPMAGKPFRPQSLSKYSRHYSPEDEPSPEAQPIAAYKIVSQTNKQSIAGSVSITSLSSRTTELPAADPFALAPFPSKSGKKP

CSNK2A1;CSNK2A3 = tested on: CSNK2A1;CSNK2A3; design: species or system human, MV4-11 + K-562 + COLO205 + SK-N-BE2 + OVCAR-8; conditions: read-out: apparent Kd; compound concentrations:100 nM and 1000 nM (sheet 'Samples'); n = 1
CSNK2A2 = tested on: CSNK2A2; design: species or system human, MV4-11 + K-562 + COLO205 + SK-N-BE2 + OVCAR-8; conditions: read-out: apparent Kd; compound concentrations:100 nM and 1000 nM (sheet 'Samples'); n = 1
PTK6 = tested on: PTK6; design: species or system human, MV4-11 + K-562 + COLO205 + SK-N-BE2 + OVCAR-8; conditions: read-out: apparent Kd, n = 1
YES1 = tested on: YES1; design: species or system human, MV4-11 + K-562 + COLO205 + SK-N-BE2 + OVCAR-8; conditions: read-out: apparent Kd, n = 1
ABL1 = tested on: ABL1; design: species or system human, MV4-11 + K-562 + COLO205 + SK-N-BE2 + OVCAR-8; conditions: read-out: apparent Kd, n = 1
BCR = tested on: BCR; design: species or system human, MV4-11 + K-562 + COLO205 + SK-N-BE2 + OVCAR-8; conditions: read-out: apparent Kd, n = 1
FYN = tested on: FYN; design: species or system human, MV4-11 + K-562 + COLO205 + SK-N-BE2 + OVCAR-8; conditions: read-out: apparent Kd, n = 1
GAK = tested on: GAK; design: species or system human, MV4-11 + K-562 + COLO205 + SK-N-BE2 + OVCAR-8; conditions: read-out: apparent Kd, n = 1
RET = tested on: RET; design: species or system human, MV4-11 + K-562 + COLO205 + SK-N-BE2 + OVCAR-8; conditions: read-out: apparent Kd, n = 1
RIPK3 = tested on: RIPK3; design: species or system human, MV4-11 + K-562 + COLO205 + SK-N-BE2 + OVCAR-8; conditions: read-out: apparent Kd, n = 1
HCK = tested on: HCK; design: species or system human, MV4-11 + K-562 + COLO205 + SK-N-BE2 + OVCAR-8; conditions: read-out: apparent Kd; compound concentrations: 100 nM and 1000 nM (sheet 'Samples'), CATDS: 7.6691780637307694E-2; n = 1
LCK = tested on: LCK; design: species or system human, MV4-11 + K-562 + COLO205 + SK-N-BE2 + OVCAR-8; conditions: read-out: apparent Kd, n = 1
TNK1 = tested on: TNK1; design: species or system human, MV4-11 + K-562 + COLO205 + SK-N-BE2 + OVCAR-8; conditions: read-out: apparent Kd, n = 1
CLK4 = tested on: CLK4; design: species or system human, MV4-11 + K-562 + COLO205 + SK-N-BE2 + OVCAR-8; conditions: read-out: apparent Kd; compound concentrations:100 nM and 1000 nM (sheet 'Samples'); n = 1
[1] = compound concentrations:100 nM and 1000 nM (sheet 'Samples')

CNc1nccc(-c2c(-c3ccc(F)cc3)ncn2C2CCN(C)CC2)n1 [SB-222903]
potency estimated from few doses (ABL2; [1]): 0.389 µM | potency estimated from few doses (CLK1): 0.808 µM | potency estimated from few doses (RIPK2; [1]): 0.433 µM

Fc1ccc(-c2c(-c3ccncc3)[nH]c3nccnc23)cc1 [RO1155697-000]
potency estimated from few doses (RIPK2; [1]): 0.828 µM

COc1cc2ncn(-c3cc(OCc4cccs4)c(C(N)=O)s3)c2cc1OC [GSK312948A]
potency estimated from few doses (Q6ZSR9): 2.25 µM

Nc1nc(N)c2nc(-c3ccccc3)[nH]c2n1 [SKF-12778]
potency estimated from few doses (CLK1): 1.15 µM | potency estimated from few doses (CSNK2A1;CSNK2A3): 1.35 µM | potency estimated from few doses (CSNK2A2): 1.1 µM | potency estimated from few doses (PTK6; [1]): 1.15 µM | potency estimated from few doses (YES1; [1]): 1.04 µM

Cc1ccc(O)cc1Nc1ccnc2ccc(C(C)(C)C)cc12 [GW856805X]
potency estimated from few doses (ABL1; compound concentrations: 100 nM and 1000 nM (sheet 'Samples'), CATDS: 2.7380804690978401E-2): 1.4 µM | potency estimated from few doses (ABL2; compound concentrations: 100 nM and 1000 nM (sheet 'Samples'), CATDS: 3.3299960088100697E-2): 0.317 µM | potency estimated from few doses (BCR; compound concentrations: 100 nM and 1000 nM (sheet 'Samples'), CATDS: 4.5684736172067801E-2): 0.0791 µM | potency estimated from few doses (FYN; compound concentrations: 100 nM and 1000 nM (sheet 'Samples'), CATDS: 4.6328072424656697E-2): 0.0755 µM | potency estimated from few doses (GAK; compound concentrations: 100 nM and 1000 nM (sheet 'Samples'), CATDS: 4.7417196878279499E-2): 0.07 µM | potency estimated from few doses (PTK6; compound concentrations: 100 nM and 1000 nM (sheet 'Samples'), CATDS: 2.9493928233546299E-2): 0.718 µM | potency estimated from few doses (RET; compound concentrations: 100 nM and 1000 nM (sheet 'Samples'), CATDS: 4.15605904174959E-2): 0.111 µM | potency estimated from few doses (RIPK2; compound concentrations: 100 nM and 1000 nM (sheet 'Samples'), CATDS: 0.10546216310876699): 0.0111 µM | potency estimated from few doses (RIPK3; compound concentrations: 100 nM and 1000 nM (sheet 'Samples'), CATDS: 3.0648006837875299E-2): 0.54 µM

CN1CCc2ccc(Nc3nccc(-c4c(-c5cccc(NC(=O)c6c(F)cccc6F)c5)nc5ccccn45)n3)cc2C1.Cl [GSK1010829B]
potency estimated from few doses (ABL1; compound concentrations: 100 nM and 1000 nM (sheet 'Samples'), CATDS: 3.3461879574950899E-2): 1.49 µM | potency estimated from few doses (ABL2; compound concentrations: 100 nM and 1000 nM (sheet 'Samples'), CATDS: 5.23803591077244E-2): 0.515 µM | potency estimated from few doses (FYN; compound concentrations: 100 nM and 1000 nM (sheet 'Samples'), CATDS: 4.4096007495545798E-2): 0.732 µM | potency estimated from few doses (HCK): 0.27 µM | potency estimated from few doses (LCK; compound concentrations: 100 nM and 1000 nM (sheet 'Samples'), CATDS: 0.10139412977774399): 0.18 µM | potency estimated from few doses (RET; compound concentrations: 100 nM and 1000 nM (sheet 'Samples'), CATDS: 6.1387367146580003E-2): 0.387 µM | potency estimated from few doses (RIPK2; compound concentrations: 100 nM and 1000 nM (sheet 'Samples'), CATDS: 3.7106800723599898E-2): 1.11 µM | potency estimated from few doses (RIPK3; compound concentrations: 100 nM and 1000 nM (sheet 'Samples'), CATDS: 5.0630244265372597E-2): 0.55 µM | potency estimated from few doses (TNK1; compound concentrations: 100 nM and 1000 nM (sheet 'Samples'), CATDS: 4.6231570261128598E-2): 0.661 µM | potency estimated from few doses (YES1; compound concentrations: 100 nM and 1000 nM (sheet 'Samples'), CATDS: 8.6634925532114604E-2): 0.225 µM

Cn1cc(-c2ccc3c(c2)CCN3C(=O)Cc2cc(F)cc(C(F)(F)F)c2)c2c(N)ncnc21 [GSK2635225A]
potency estimated from few doses (ABL1; compound concentrations: 100 nM and 1000 nM (sheet 'Samples'), CATDS: 0.14527180827686201): 1.13 µM | potency estimated from few doses (ABL2; compound concentrations: 100 nM and 1000 nM (sheet 'Samples'), CATDS: 0.18446738219414099): 0.647 µM

Cl.Cn1c(=O)c(Cc2ccc(F)cc2F)cc2cnc(NC3CCOCC3)nc21 [RO3308757-001]
potency estimated from few doses (ABL1; [1]): 1.76 µM | potency estimated from few doses (ABL2; [1]): 0.513 µM | potency estimated from few doses (BCR; [1]): 0.477 µM | potency estimated from few doses (CLK1): 0.779 µM | potency estimated from few doses (CLK4): 1.11 µM | potency estimated from few doses (GAK; [1]): 0.434 µM | potency estimated from few doses (LCK; [1]): 1.22 µM | potency estimated from few doses (Q6ZSR9): 1.84 µM | potency estimated from few doses (RET; [1]): 0.877 µM | potency estimated from few doses (TNK1; [1]): 0.177 µM | potency estimated from few doses (YES1; [1]): 0.805 µM

CC(C)c1nc(-c2ccc(F)c(NS(=O)(=O)c3c(F)cccc3F)c2)c(-c2ccnc(Nc3ccc(N4CCOCC4)nc3)n2)s1 [GSK1804250A]
potency estimated from few doses (ABL1; [1]): 0.97 µM | potency estimated from few doses (ABL2; [1]): 0.126 µM | potency estimated from few doses (BCR; [1]): 0.954 µM | potency estimated from few doses (FYN; [1]): 0.944 µM | potency estimated from few doses (GAK; [1]): 0.6 µM | potency estimated from few doses (LCK; [1]): 0.342 µM | potency estimated from few doses (RIPK3; [1]): 2.13 µM | potency estimated from few doses (TNK1; [1]): 0.328 µM | potency estimated from few doses (YES1; [1]): 0.679 µM

Source: paper PMC11062922 (Nature Chemical Biology, 2023)
